The text below walks through data of PubChem BioAssay (NCATS).

Assay [1] has as its target RecQ-like DNA helicase BLM (Homo sapiens) (UniProt P54132). The assay is described as follows: qHTS Validation Assay for Inhibitors of Bloom's syndrome helicase (BLM) (AID 2364).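 Also: plate controls were DMSO vehicle for no effect and enzyme-free control for full effect.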 In outline: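 Forked 20-bp duplex substrate (200 nM, TAMRA/BHQ-2) plus 2 mM ATP added after 15 min compound preincubation with 50 nM enzyme, pH 8.0, poly(dI-dC) 2.5 ug/ml. Strand separation followed by fluorescence (525/598 nm) over 2 h, normalized to enzyme-free and DMSO controls.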
A general note: In qHTS, concentration-response curves come from the screen itself.

Assay [2] can be described thus: Validation screen for inhibitors of Lassa infection (AID 463096; calls by dose curve; also: potency is read from the fitted curve at half-maximal effect).
Assay [3] can be described thus: qHTS Assay for Identification of Small Molecule Antagonists for Thrombopoietin (TPO) Signaling Pathway (AID 918). Also: potency is read from the fitted curve at half-maximal effect; nearly all actives have a fitted effect of over 60% in size. The note with it: TPO-dependent cell signaling reporter, antagonist mode. In short, it runs like this:
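Inhibitors of TPO signaling are sought by stimulating IL-3-starved murine Ba/F3 cells (human TPO receptor, Glycoprotein IIb-driven luciferase) with TPO at its EC50 of 26 pM alongside compound. After 24 hrs at 37 C, reporter luminescence is measured.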

Assay [4] addresses Glutathione peroxidase 1 (Homo sapiens) (UniProt P07203). Put plainly: Primary qHTS Assay for Inhibitors of Recombinant Selenoprotein Glutathione Peroxidase 1 (GPX1) (AID 1845191). Also: nearly all actives have a fitted effect of over 65% in size. In short, it runs like this:
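NADPH consumption tracked by fluorescence at 340/450 nm between t=0 and t=15 min, room temperature. Final mix: 10 nM GPX1, 100 nM glutathione reductase, 1 mM GSH, 0.5 mM NADPH, 0.5 mM cumene hydroperoxide, 0.01% BSA; 30 min compound–enzyme preincubation.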

The target in assay [5] is Luciferin 4-monooxygenase (Photinus pyralis) (UniProt P08659). The assay is described as follows: Biochemical firefly luciferase enzyme assay for NPC (AID 624030).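 Also: purified P. pyralis luciferase at 10 nM with luciferin and ATP substrate; 0% = DMSO and -100% = full luciferase inhibition by PTC124 control; nearly all actives have a fitted effect of over 70% in size.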 In short, it runs like this:
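Direct inhibition of firefly luciferase enzyme (10 nM final, 50 mM Tris Acetate) assessed by luminescence within 5 minutes. Percent activity scaled between DMSO and PTC124 positive control, with concentration-effect curves classified by fit quality and response.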

In another assay the test system is 3D7. Put plainly: qHTS profiling for inhibitors of Plasmodium falciparum proliferation (AID 504749). Also: nearly all actives have a fitted effect of over 60% in size. Also: potency is read from the fitted curve at half-maximal effect. The note with it: P. falciparum in erythrocytes, SYBR Green DNA, 72 h; series mostly up to 28.7 µM. In short, it runs like this: (§1)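 SYBR Green fluorescence of parasite DNA, read after lysis and overnight dark incubation, measured growth over 72 h in erythrocyte culture at 0.3% parasitemia and 2.5% hematocrit. Data normalised to DMSO and 0.29 uM artemisinin, with plate-drift correction.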

The test system of a further assay is 7G8. The assay is described as above. The note with it: P. falciparum in erythrocytes, SYBR Green DNA, 72 h; series mostly up to 28.7 µM. In short, it runs like this:
as §1

A further assay deals with CP266. Described as above. The note with it: P. falciparum in erythrocytes, SYBR Green DNA, 72 h; series mostly up to 28.7 µM. In short, it runs like this: as §1
The subject of the next assay is DIV14. The assay is described as above. The conditions noted are these: P. falciparum in erythrocytes, SYBR Green DNA, 72 h; series mostly up to 28.7 µM. In short, it runs like this: as §1
The test system of a further assay is DIV17. Described as above. The conditions noted are these: P. falciparum in erythrocytes, SYBR Green DNA, 72 h; series mostly up to 28.7 µM. In outline:
as §1

For a further assay, the system named is ICS. The description is as above. The conditions noted are these: P. falciparum in erythrocytes, SYBR Green DNA, 72 h; series mostly up to 28.7 µM. In short, it runs like this:
as §1

In a further assay the test system is PC15. The assay is described as above. The conditions noted are these: P. falciparum in erythrocytes, SYBR Green DNA, 72 h; series mostly up to 28.7 µM. In short, it runs like this:
as §1

For the next assay, the system named is PC49. The assay is described as above. The note with it: P. falciparum in erythrocytes, SYBR Green DNA, 72 h; series mostly up to 28.7 µM. In outline:
as §1

Assay [6] addresses Rap guanine nucleotide exchange factor 3 (Homo sapiens) (UniProt O95398). The assay is described as follows: Confirmatory qHTS for antagonist of cAMP-regulated guanine nucleotide exchange factor 3 (EPAC1) (AID 1645880).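 Also: plate controls were DMSO only for no effect and full effect of the ATA control for full effect; nearly all actives have a fitted effect of over 55% in size.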 In short, it runs like this: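 Released BODIPY-GDP fluoresces less than Rap1-bound BODIPY-GDP; the signal is followed at 480/540 nm at 5-min intervals over 30 min, after 5 min at room temperature. Reactions contain 100 nM EPAC1, 250 nM RAP1B-BODIPY-GDP and 50 uM GDP; results are normalized to ATA and DMSO.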

For assay [7] the target is unchanged. The assay is described as follows: Confirmatory qHTS for agonist of cAMP-regulated guanine nucleotide exchange factor 3 (EPAC1) (AID 1645881).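 Also: EPAC1 catalysed release of BODIPY-GDP from Rap1B seen as fluorescence loss; 100% = effect of cAMP agonist control; nearly all actives have a fitted effect of over 75% in size.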
The nature of assay [8]: S16 Schwann cell viability assay (CellTiter-Glo assay) (AID 624031).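 Also: cellular ATP luminescence as a viability measure; plate controls were DMSO-treated cells for no effect and cell-free wells for full effect; nearly all actives have a fitted effect of over 70% in size.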 In outline: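 This viability control uses native rat S16 Schwann cells grown in DMEM plus 10% FBS. After a 24 h compound treatment at 37 °C, CellTiter-Glo luminescence reports ATP content, scaled against DMSO-treated and cell-free wells.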
In general terms: Cellular ATP, detected with luciferase, serves as a proxy for viable cell number.

A further assay has as its system FAB9. Put plainly: qHTS profiling for inhibitors of Plasmodium falciparum proliferation (AID 504749). Also: nearly all actives have a fitted effect of over 60% in size. Also: potency is read from the fitted curve at half-maximal effect. The note with it: P. falciparum in erythrocytes, SYBR Green DNA, 72 h; series mostly up to 28.7 µM. In outline:
as §1

Assay [9] in a line: qHTS profiling of the MIPE4 collection as inhibitors of Plasmodium falciparum (3D7) proliferation (AID 743344; call rule not given here;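 also: scaled between DMSO vehicle wells and 0.29 µM artemisinin as full inhibition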). The note with it: P. falciparum 3D7 in erythrocytes, SYBR Green DNA fluorescence, 72 h; at 28.5 µM (top of the series) unless noted. In short, it runs like this: (§2)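 Parasite DNA was quantified by SYBR Green I fluorescence (ex 485, em 535 nm) after overnight lysis in saponin/Triton buffer at room temperature. Cultures at 0.3% parasitemia and 2.5% hematocrit were first exposed to compound for 72 h at 37 C; signals were normalised to artemisinin (0.29 uM) and vehicle wells.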

Assay [10] is described as follows: qHTS profiling of the MIPE4 collection as inhibitors of Plasmodium falciparum (DD2) proliferation (AID 743345; call rule not given here). The note with it: P. falciparum Dd2 in erythrocytes, SYBR Green DNA, 72 h; at 28.5 µM (top of the series) unless noted. In outline: as §2
Assay [11] can be described thus: qHTS profiling of the MIPE4 collection as inhibitors of Plasmodium falciparum (HB3) proliferation (AID 743347; call rule not given here;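 also: plate controls were DMSO vehicle wells for no effect and artemisinin wells for full effect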). The conditions noted are these: P. falciparum HB3 in erythrocytes, SYBR Green DNA, 72 h; at 28.5 µM (top of the series) unless noted. In short, it runs like this: as §2

Results filed as inconclusive are left out. The source made the active and inactive calls. Unless noted, calls follow the shape of the dose curve; as a rule, active = well fitted curve in the direction sought with a large enough effect; inconclusive = small, poorly fitted or top-dose-only effect, or another doubt; inactive = no such curve, though single readings can be large; an effect the other way counts as inactive or inconclusive.

Rap guanine nucleotide exchange factor 3 (Homo sapiens), sequence (O95398 whole entry, looked up): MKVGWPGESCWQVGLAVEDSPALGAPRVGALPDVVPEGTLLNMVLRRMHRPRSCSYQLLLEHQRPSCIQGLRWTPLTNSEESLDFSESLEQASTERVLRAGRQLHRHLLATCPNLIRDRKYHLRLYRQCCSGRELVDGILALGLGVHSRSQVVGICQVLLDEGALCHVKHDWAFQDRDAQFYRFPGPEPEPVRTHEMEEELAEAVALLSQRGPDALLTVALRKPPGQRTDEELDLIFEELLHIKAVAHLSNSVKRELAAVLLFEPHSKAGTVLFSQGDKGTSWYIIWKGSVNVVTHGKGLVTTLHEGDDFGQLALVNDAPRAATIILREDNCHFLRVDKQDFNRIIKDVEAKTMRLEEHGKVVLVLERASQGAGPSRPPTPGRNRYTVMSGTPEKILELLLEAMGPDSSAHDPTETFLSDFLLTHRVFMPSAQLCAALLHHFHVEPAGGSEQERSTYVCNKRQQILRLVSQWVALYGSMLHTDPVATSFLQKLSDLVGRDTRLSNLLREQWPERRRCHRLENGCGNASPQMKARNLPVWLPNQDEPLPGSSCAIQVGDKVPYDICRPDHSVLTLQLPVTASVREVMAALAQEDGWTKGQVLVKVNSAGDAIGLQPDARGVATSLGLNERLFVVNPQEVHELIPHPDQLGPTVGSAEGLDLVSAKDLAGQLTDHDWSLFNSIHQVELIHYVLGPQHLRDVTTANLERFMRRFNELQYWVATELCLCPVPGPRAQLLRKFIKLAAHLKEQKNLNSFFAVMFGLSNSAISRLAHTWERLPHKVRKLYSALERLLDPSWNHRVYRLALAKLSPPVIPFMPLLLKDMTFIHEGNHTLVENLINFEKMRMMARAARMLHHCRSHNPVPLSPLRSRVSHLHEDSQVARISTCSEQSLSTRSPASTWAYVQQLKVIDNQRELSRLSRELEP
Luciferin 4-monooxygenase (Photinus pyralis), sequence (P08659 whole entry, looked up): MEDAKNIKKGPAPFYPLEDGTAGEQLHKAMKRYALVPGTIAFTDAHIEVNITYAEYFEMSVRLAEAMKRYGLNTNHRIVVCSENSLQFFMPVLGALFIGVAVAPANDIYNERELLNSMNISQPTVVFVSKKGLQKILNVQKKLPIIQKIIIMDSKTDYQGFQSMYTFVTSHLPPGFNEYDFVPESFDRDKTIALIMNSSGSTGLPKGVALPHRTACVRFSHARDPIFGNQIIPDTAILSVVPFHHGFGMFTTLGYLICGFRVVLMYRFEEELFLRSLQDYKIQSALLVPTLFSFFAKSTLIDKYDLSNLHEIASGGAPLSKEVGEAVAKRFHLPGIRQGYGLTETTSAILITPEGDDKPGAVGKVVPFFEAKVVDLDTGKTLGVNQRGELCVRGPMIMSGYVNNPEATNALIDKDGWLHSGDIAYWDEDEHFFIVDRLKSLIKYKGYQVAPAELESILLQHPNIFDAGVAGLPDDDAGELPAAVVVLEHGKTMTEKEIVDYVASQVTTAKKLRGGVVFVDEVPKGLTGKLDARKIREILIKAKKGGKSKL
Glutathione peroxidase 1 (Homo sapiens), sequence (P07203 whole entry, looked up): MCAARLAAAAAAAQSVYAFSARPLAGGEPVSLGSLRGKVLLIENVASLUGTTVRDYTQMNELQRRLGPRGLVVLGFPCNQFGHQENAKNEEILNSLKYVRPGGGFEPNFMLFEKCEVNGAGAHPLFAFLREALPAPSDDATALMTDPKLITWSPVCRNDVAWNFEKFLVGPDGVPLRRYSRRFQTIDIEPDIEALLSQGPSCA
RecQ-like DNA helicase BLM (Homo sapiens), sequence (P54132 whole entry, looked up): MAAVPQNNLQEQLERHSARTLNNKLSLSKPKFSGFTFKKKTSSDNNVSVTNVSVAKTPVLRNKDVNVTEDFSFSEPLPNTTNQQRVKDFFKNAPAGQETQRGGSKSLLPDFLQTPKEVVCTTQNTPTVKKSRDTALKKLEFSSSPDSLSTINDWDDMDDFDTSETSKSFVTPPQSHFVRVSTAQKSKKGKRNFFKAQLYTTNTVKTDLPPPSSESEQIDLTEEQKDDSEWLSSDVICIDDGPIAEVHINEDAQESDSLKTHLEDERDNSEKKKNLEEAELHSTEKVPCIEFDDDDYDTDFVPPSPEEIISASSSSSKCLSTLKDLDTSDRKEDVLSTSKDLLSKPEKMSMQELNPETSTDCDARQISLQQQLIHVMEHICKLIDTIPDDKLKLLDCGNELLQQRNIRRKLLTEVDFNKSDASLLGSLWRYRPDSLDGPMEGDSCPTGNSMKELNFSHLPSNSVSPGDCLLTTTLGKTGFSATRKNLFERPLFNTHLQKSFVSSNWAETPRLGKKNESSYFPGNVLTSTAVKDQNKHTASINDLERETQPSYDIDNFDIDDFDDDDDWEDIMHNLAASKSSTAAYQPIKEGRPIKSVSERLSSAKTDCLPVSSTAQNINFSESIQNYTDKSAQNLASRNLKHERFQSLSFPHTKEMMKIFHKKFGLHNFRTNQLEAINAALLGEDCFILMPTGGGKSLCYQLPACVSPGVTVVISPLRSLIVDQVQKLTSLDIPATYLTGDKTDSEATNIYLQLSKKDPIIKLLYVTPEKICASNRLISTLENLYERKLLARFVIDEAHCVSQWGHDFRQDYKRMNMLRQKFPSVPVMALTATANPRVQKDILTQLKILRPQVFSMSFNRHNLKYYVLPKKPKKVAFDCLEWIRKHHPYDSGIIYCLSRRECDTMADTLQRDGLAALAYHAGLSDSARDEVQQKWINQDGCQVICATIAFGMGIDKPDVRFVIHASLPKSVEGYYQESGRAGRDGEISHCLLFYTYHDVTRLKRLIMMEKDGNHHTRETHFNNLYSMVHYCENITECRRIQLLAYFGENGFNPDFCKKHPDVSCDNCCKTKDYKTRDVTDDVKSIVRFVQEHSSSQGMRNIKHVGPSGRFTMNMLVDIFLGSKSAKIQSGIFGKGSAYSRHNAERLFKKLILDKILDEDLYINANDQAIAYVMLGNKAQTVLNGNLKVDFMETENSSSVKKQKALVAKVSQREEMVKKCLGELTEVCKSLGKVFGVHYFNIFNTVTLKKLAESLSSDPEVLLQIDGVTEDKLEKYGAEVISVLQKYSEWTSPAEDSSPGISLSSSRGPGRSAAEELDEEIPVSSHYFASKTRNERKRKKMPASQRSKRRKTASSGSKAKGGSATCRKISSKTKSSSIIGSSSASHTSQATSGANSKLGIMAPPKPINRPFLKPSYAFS

For `C[C@@H]1O[C@@H](O[C@H]2C[C@@H](O)[C@]3(CO)[C@@H]4C(CC[C@]3(O)C2)[C@@]2(O)CC[C@H](C3=CC(=O)OC3)[C@@]2(C)C[C@H]4O)[C@H](O)[C@H](O)[C@H]1O` (stereo not given in full), the Potency entry in assay [1] is “inactive”. The Potency in assay [2] was 100 nM (active).

Turning to `CN1[C@@H]2CC[C@H]1CC(O[C@@H](c1ccccc1)c1ccc(Cl)cc1)C2` (stereo not given in full), in [3], the Potency is 12600 nM (active).

`CN(C(=O)Cc1ccccc1)[C@H](CN1CCCC1)c1ccccc1`: the Potency entry in assay [4] was “inactive”.

On to `CC(C)[C@@]1(NC(=O)[C@H]2CC3c4cccc5[nH]cc(c45)C[C@H]3N(C)C2)O[C@@]2(O)C3CCCN3C(=O)[C@@H](Cc3ccccc3)N2C1=O` (stereo not given in full), for which the Potency result in assay [5] was “inactive”. Besides, the Potency in the assay with 3D7 was 2240 nM (active); in the assay on 7G8, 199 nM (active); in the assay with CP266 it was 6010 nM (active); in the assay with DIV14 it was 953 nM (active); in the assay on DIV17, 849 nM (active); in the assay on ICS, 447 nM (active). Besides, the Potency with PC15 is 1780 nM (active); with PC49, 3160 nM (active).

`CC(C)(O)[C@H]1O[C@@H]2CC[C@]3(C)[C@@]4(C)c5[nH]c6ccccc6c5C[C@@H]4CC[C@]3(O)C2=CC1=O`: in [6], the Potency result is “inactive”. Moreover, the outcome in [7] was inactive.

As for `C(=C/c1ccccc1)/CN1CCN(CCOC(c2ccccc2)c2ccccc2)CC1`, the Potency entry in assay [6] was “inactive”. Also, in assay [7], the call was inactive.

Take `O=C(O)c1ccccc1-c1c2cc(Br)c(=O)cc-2oc2[c]([Hg])c(O)c(Br)cc12`: the Potency entry (in assay [8]; with DIV14; in the assay with DIV17; in the assay on FAB9; in the assay on ICS) was “inactive” each time.

Regarding `Cc1ncc(C[n+]2csc(CCO)c2C)c(=O)[nH]1`, in assay [9], the parasite growth, % of DMSO control turned out to be 96.7%. The parasite growth remaining, % of DMSO control (lower = more inhibition) in assay [10] came to 104%. Moreover, in assay [11], the growth, % of control worked out at 73.2%.

On to `CCN1C[C@]2(COC)[C@H](O)C[C@H](OC)[C@]34C1C([C@H](OC)[C@H]23)[C@]1(OC(C)=O)C2[C@@H](OC(=O)c3ccccc3)C(O)(C[C@H]24)[C@@H](OC)[C@@H]1O`, for which the Potency result (in assay [5]; in assay [8]; in the assay on 3D7; in the assay on CP266; with FAB9; with PC15) was “inactive” in each case. Also, in the assay with PC49, the Potency result was “inactive”.

In the case of `O=C1CC[C@@]2(O)[C@H]3Cc4ccc(O)c5c4C2(CCN3CC2CC2)[C@H]1O5`, in assay [9], the parasite growth, % of DMSO control was 101%. Further, the parasite growth remaining, % of DMSO control (lower = more inhibition) in assay [10] was determined as 82%. Further, the growth, % of control in assay [11] came out at 94.1%.
